Results on 27 compounds are retold here after PubChem BioAssay (Tox21).

Inconclusive results are not listed. A number with no mark means an inactive call. Calls of active or inactive are those of the source. The call rests on the fitted dose curve; in most records, active means well fitted curve in the direction sought with a large enough effect in the repeat runs; inconclusive means weak or mixed curves; inactive means no such curve, though single readings can be large; an effect the other way counts as inactive or inconclusive.
On the % scale 0 is the no-effect control and ±100 the full control effect.

A short description of one test: Human pregnane X receptor (PXR) small molecule agonists, qHTS cell viability counter screen (AID 1346977). Further: nearly all actives have a fitted effect of over 50% in size. Further: potency means the concentration at half of the fitted maximal effect. Particulars: PXR-Luc HepG2 viability, CellTiter-Fluor, 24 h; series mostly up to 92.4 µM; activity change, negative = cytotoxicity: at the top concentration. The method, boiled down:
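PXR-Luc HepG2 cells in medium with 5% charcoal-stripped FBS were pre-incubated 5hr, then exposed to compounds for 24hr at 37C. Viability was read in the same wells by CellTiter-Fluor fluorescence, reagent added after 23hr with a 1hr incubation.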
For the compound `COC(=O)/C=C/c1ccccc1`, the Potency result is “inactive”.

On to `C[N+]1([O-])CCOCC1`, for which the “activity change, negative = cytotoxicity” value is 4.4%. Take `CCN(CC)C(=O)Nc1ccc(OCC(O)CNC(C)(C)C)c(C(C)=O)c1` (configuration not stated): the “activity change, negative = cytotoxicity” value is 0.42% [at 42.5 µM].

With `Cc1cc(C(C)(C)C)c(O)c(C(C)(C)C)c1`, the Potency result is “inactive”.

As for `CCOc1ccccc1C(N)=O`, the “activity change, negative = cytotoxicity” value is 4.2%. For `O=C(O[C@@H]1Cc2c(O)cc(O)cc2O[C@@H]1c1cc(O)c(O)c(O)c1)c1cc(O)c(O)c(O)c1`, the Potency is 35.5 µM (active).

Regarding `O=C1CC2(CCCC2)CC(=O)N1CCCCN1CCN(c2ncccn2)CC1`, the “activity change, negative = cytotoxicity” value is -2.95% [at 42.5 µM].

A further test is described as follows: Caspase-3/7 induction in HepG2 cells by small molecules, qHTS assay (AID 1346978). Further: nearly all actives have a fitted effect of over 15% in size. The following applies: HepG2 caspase-3/7 activation, Caspase-Glo luminescence, 17 h; series mostly up to 92.4 µM; caspase activation: at the top concentration. The method, boiled down:
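Caspase-3/7 induction was measured by Caspase-Glo 3/7 luminescence (30 min, room temperature) after a 17 hr compound exposure of wild-type HepG2 cells seeded at 2,000 per well and pre-incubated 5 hr.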
For orientation: qHTS replaces the single test concentration by a dilution series.
In the case of `O=C1NCC2(CCN(CCc3ccccc3)CC2)O1`, the “caspase activation” value was 0.751% [at 42.5 µM]. Same read-out and setting: the result for `c1ccc2c(c1)CCCC2C1=NCCN1` (configuration not stated) reads -0.54% [at 42.5 µM]. On to `Cc1cccc(O)c1C`, for which the Potency entry is “inactive”. Take `NC(=Nc1ccccc1)Nc1ccccc1`: the “caspase activation” value is 0.607%.

With `CCc1cc(C(C)(C)C)c(O)c(C(C)(C)C)c1`, the Potency result is “inactive”. On to `CC1=C(C=O)C(C)(C)CC=C1`, for which the “caspase activation” value is 1.34%.

Regarding `O=C(O)CCc1ccccc1`, the “caspase activation” value was -1.39%. In the case of `NCCCCCC(=O)O`, the “caspase activation” value was 0.0279% [at 42.5 µM]. On to `CC(=O)OCCOCCOCCOC(C)=O`, for which the Potency result is “inactive”. In the case of `Nc1nc2ccccc2[nH]1`, the Potency result was “inactive”.

For the compound `c1cnc2cc3c(cc2n1)C1CNCC3C1`, the “caspase activation” value was -0.598% [at 42.5 µM]. Same read-out and setting: the same measure for `OCC(CO)N[C@H]1C[C@](O)(CO)[C@@H](O)[C@H](O)[C@H]1O`: 0.0513% [at 42.5 µM]; for `Cc1occc(=O)c1OC(=O)C(C)C`: -0.284%. Consider `OCCN1CCNCC1`, for which the Potency result was “inactive”. For `CCC(=O)/C=C/C1C(C)=CCCC1(C)C` (configuration not stated), the Potency result was “inactive”. Turning to `CC[C@@H](N)CO`, the “caspase activation” value is -0.148%. Consider `C=CS(=O)(=O)O`, for which the “caspase activation” value is 0.749%.

Take `Clc1ccc2c(c1)C(N1CCNCC1)=Nc1ccccc1O2`: the Potency result is “inactive”. For the compound `CC(C)(C)c1ccccc1`, the “caspase activation” value was 1.2%.

`CCCCOCCOC(=O)c1ccccc1C(=O)OCCOCCCC`: the Potency entry was “inactive”.
